This note sets out measurements from PubChem BioAssay (NCI).

Compounds without any hit were thinned out: in the full panel of roughly 83,000, 20% have a hit.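 Results are percent growth after 48 hours of single-concentration exposure. 100 means growth as in untreated cells, lower positive values show inhibition; negative values down to -100 show cell death.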 A number with no mark means an inactive call. Calls of active or inactive are those of the source. Rule for the calls: active = growth percent below 10; inactive = the rest.

For the test, the system named is MDA-MB-468 breast. The test is described as follows: NCI-60 one-dose screen, 48 h (100 = growth as untreated, 0 = no growth, -100 = all killed). Conditions: 10 µM unless noted.
Turning to `CN1CC[C@@H](c2c(O)cc(O)c3c(=O)cc(-c4ccccc4Cl)oc23)[C@@H]1CO`, the growth is -44.2% (active).
For `COc1cc(CNC(=O)CCCC/C=C/C(C)C)ccc1OCc1cn(-c2cccc([N+](=O)[O-])c2)nn1`, the growth was 72.3%.
For `Clc1cccc(-c2nc(-c3cccs3)no2)c1`, the growth was 3.37% (active).
For the compound `Cn1c(=O)c2[nH]c(SC/C(=N/O)c3ccc(Br)cc3)nc2n(C)c1=O`, the growth is 47.1%.
With `C[C@@H]1CC[C@@H]2[C@@H]1[C@H](OC(=O)/C=C/c1ccccc1)[C@]1(c3ccccc3)C[C@@H](NC(=O)CO)[C@@]2(C)O1`, the growth is 98.3%.
For the compound `COc1ccc(C2CC(c3ccc4ccccc4c3)=NN2c2nc(O)c(C3=c4cc(OC)ccc4=NC3=O)s2)cc1` (configuration not stated), the growth was -46.5% (active).
Next, `COC(=O)/C(CCC=C(C)C)=C1\[C@@H](OC(C)=O)C[C@@]2(C)[C@H]1C[C@@H](O)[C@H]1[C@@]3(C)CC[C@H](NCCO)[C@@H](C)[C@@H]3CC[C@@]12C`: 104%.
Next, `O=C(O)CCCCCCCCCCN1C(=O)/C(=C2/C(=O)N(CC(=O)O)c3ccc(Br)cc32)SC1=S`: 102%; `COc1cc2c(c(OC)c1OC)CCC(c1cccc(C(=O)Nc3ccccc3Br)c1)O2` (configuration not stated): 85.2%.
As for `Cc1ccc2nc(NC(=O)CSc3nc(-c4ccccc4)c(C#N)c(=O)n3Cc3ccccc3)sc2c1`, the growth is 102%.
In the case of `CCOC(=O)c1c2c(c(C)n1Cc1ccc(OC)cc1)-c1nc(N)ncc1CC2`, the growth is 107%.
Next, `O=C1NC(=O)/C(=C/c2ccc3nccc(-c4ccncc4)c3c2)S1`: -49.2% (active).
